CHX counter: affects cycloheximide protein synthesis inhibition readout, counter-screen. max response, %. 300,000 tested, 12% active. AID 2314. cell reporter, cycloheximide protein synthesis inhibition counterscreen; in the data active = max response mostly above about 13%, no sharp cut-off; inactive = mostly below about 14%; also: read at 38.3 µM for the half of the compounds with a filed dose; 0% is about no effect
FMDV antiviral: antivirals against foot and mouth disease virus; FMDV antiviral cell-based qHTS; Potency, µM (titrated, usually from 57.9 µM), for the others: at the top dose activity change, negative = inhibition, most hits filed as inhibitors; 410,000 tested, 1.2% active; AID 1159524; calls by dose curve; tested in HEK293T cells; also: read-out not given here; potency is read from the fitted curve at half-maximal effect; % is scaled to controls: 0 for no effect and ±100 for the full control effect; nearly all actives have a fitted effect of over 45% in size
Lassa entry inh: blocks Lassa virus binding to or entry into cells; Lassa virus pseudotype entry inhibition, cell reporter; Potency, µM (top dose mostly 37.9 µM), without a hit: at the top dose activity change, negative = inhibition, hits mostly inhibitors; 300,000 tested, 1.2% active; calls by dose curve; tested in HEK293 cells; also: potency is read from the fitted curve at half-maximal effect; % is scaled to controls: 0 for no effect and ±100 for the full control effect; nearly all actives have a fitted effect of over 50% in size
Marburg entry inh: Marburg virus entry inhibition. 300,000 tested, 1.8% active. Potency, µM (series often up to 37.8 µM), for the others: top-dose activity change, negative = inhibition, actives largely listed as inhibitors. Marburg virus pseudotyped entry inhibition, cell reporter; calls by dose curve; tested in HEK293 cells; also: potency is read from the fitted curve at half-maximal effect; % is scaled to controls: 0 for no effect and ±100 for the full control effect
HCV inhibitor: blocks hepatitis C virus; Potency, µM (top dose mostly 41.8 µM), without a hit: at the highest dose activity change, negative = inhibition, actives largely listed as inhibitors; 340,000 tested, 3.4% active; Huh7.5.1 HCVcc-Cre infection, luciferase reporter, 44 h; active = well fitted inhibition curve with a large enough effect; inconclusive = small, poorly fitted or top-dose-only effect, or another doubt; inactive = no such curve, though single readings can be large or run the other way; also: potency is read from the fitted curve at half-maximal effect; % is scaled to controls: 0 for no effect and ±100 for the full control effect
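Seed cells (1,000/well) for 4 h; treat with compound and infect with HCVcc-Cre, moi about 0.5. Incubate 44 h, then detect luciferase activity.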
Shiga inhibitor: Shiga toxin inhibition | Vero cells, Shiga toxin protein synthesis inhibition reporter | AID 2315 | inhibition, % at 38.7 µM | 290,000 tested, 9.2% active; in the data active = inhibition mostly above about 28%, no sharp cut-off; inactive = mostly below about 43%; also: 0% is about no effect
* = called active by the depositor; ? = inconclusive; · = not tested or not shown; [ ] = dose if it differs, or a comment. Only some compounds are listed: those with a hit (about 13% of all), similar ones and a draw of the others.

SMILES | CHX counter | FMDV antiviral | Lassa entry inh | Marburg entry inh | HCV inhibitor | Shiga inhibitor
Cn1nccc1C(=O)N(CCN1CCCCC1)CC1CCCN(C2CCCC2)C1 (stereo not drawn) | 23* | 51% | 0% | ? | 14µM* | 23
COc1ccc(C(c2nnnn2C(C)(C)C)N2CCN(C)CC2)cc1OC (stereo not drawn) | -2 | -16% | 4% | 3% | 17% | -2
Clc1cc(Sc2ccc(Br)cc2)nnc1-c1ccccc1 | 3 | ? | -27% | -23%[46.1 µM] | -19% | -3
COc1ccc(N2C(=O)/C(=C/C=C/c3ccccc3[N+](=O)[O-])C(=O)NC2=S)cc1 | 3 | 22µM* | -18% | 14%[46.1 µM] | 22% | 27
COc1ccccc1NC(=S)NNC(=O)c1nn(C)c(C)c1Cl | 34* | 0% | 21% | 2% | 18% | 30
CC1=NN(C(N)=S)C(=O)C1N=Nc1c(Cl)cc([N+](=O)[O-])cc1Cl (stereo not drawn) | 18* | -12% | · | · | -15% | 27*
CNc1oc(-c2ccc(C)cc2)nc1P(=O)(c1ccccc1)c1ccccc1 | 7 | -18% | 21µM* | ? | ? | -9
Cn1c(=O)c2c(nc3n2CCCN3CCc2ccccc2)n(C)c1=O | 2 | -19% | · | · | 11% | -4
Cc1ccccc1NC(=O)COC(=O)CCc1c[nH]c2ccccc12 | · | -15% | · | · | 9% | ·
CN(C)CCN(C(=O)c1ccc2ccccc2c1)c1nc2cc3c(cc2s1)OCCO3 | 39* | 13% | -29% | ? | · | 82*
CC1CN(CC(O)COc2ccc(C(C)C)cc2)CC(C)O1 (stereo not drawn) | -3 | -18% | -5% | 23% | ? | -3
CCN(Cc1ccccc1)c1ncnc2c1nnn2C | · | 0% | -19%[46.1 µM] | · | · | ·
Cc1cc(-c2ccco2)n(-c2ccccc2)n1 | 1 | -21% | ? | 1% | -8% | -11
Cc1c(C(=O)Nc2ccccc2)sc2nc[nH]c(=O)c12 | 15* | 9% | 8% | -2% | 1% | -4
O=S(=O)(Nc1nc2ccccc2nc1N1CCc2ccccc2C1)c1ccc(Cl)cc1 | 71* | 9% | ? | ? | 6% | 25*
COc1ccc(-c2csc(NCc3ccco3)n2)cc1C | 24* | 91% | -4% | 4% | -20% | 114*
O=C(CSc1nnnn1-c1ccccc1)NC(=O)Nc1ccc2c(c1)OCCO2 | 56* | 45% | 9% | ? | -12% | 76*
O=C(CN1CCOCC1)N/N=C/C=C/c1ccccc1 | 25* | -4% | 2% | 25%[46.1 µM] | 23% | 11
COc1cc2c(cc1OC)C(c1c(Cl)cccc1Cl)NC(=O)C2 (stereo not drawn) | -2 | -3% | · | · | -7% | 3
Cc1ccccc1NC(=O)/C(C#N)=C\c1cc(C)n(-c2ccc(C(=O)O)cc2)c1C | -2 | -12% | · | · | -8% | 13
Cc1ccc2cc(/C=N/Nc3nc4ccccc4[nH]3)c(Cl)nc2c1 | 55* | 7% | · | · | 1% | 93*
Oc1[nH]c(N=C2N=c3ccccc3=N2)c2ccccc12 | 35* | 10% | ? | ? | -26% | 60*
Nc1ccc2oc(-c3cccc(Br)c3)nc2c1 | 43* | 12% | ? | -12% | ? | 108
CC(C)Oc1ccc(C(=O)NNC(=O)c2ccccc2C(=O)O)cc1 | 17* | 55% | · | · | 0% | 30
Cn1c(=O)c2c(nc(N/N=C/c3cccnc3)n2Cc2ccc(F)cc2)n(C)c1=O | -3 | -18% | ? | 0%[46.1 µM] | -3% | -8
SMILES | CHX counter | FMDV antiviral | Lassa entry inh | Marburg entry inh | HCV inhibitor | Shiga inhibitor
N#C/C(=C\c1ccc[nH]1)Sc1nc2ccccc2s1 | -1 | 3% | 0% | 12% | 10% | -6
CCN(CC)C(=O)CSC1=C(C#N)C(c2ccco2)C(C(=O)OCCOC)=C(C)N1 (stereo not drawn) | 3 | 1% | -10% | -1% | ? | 2
Cc1nn(-c2ccccc2)c2c1C(c1ccco1)C(C#N)=C(N)O2 (stereo not drawn) | 40* | 31% | 11% | -13% | 13% | 55*
CCN(C(=O)c1ccc2c(c1)OCO2)C1CCS(=O)(=O)C1 (stereo not drawn) | · | -15% | ? | -3% | 2% | ·
Cc1nnc(-c2ccccc2)o1 | 3 | -14% | · | · | -4% | -1
CCOC(=O)c1[nH]c(C)c(C(=O)c2ccc(C)cc2)c1C | 27 | 40% | -36%[14.3 µM] | ? | · | 37
COc1ccc(NC(=O)CS(=O)(=O)c2ccccc2Cl)cc1 | 16* | 95% | 10%[46.1 µM] | 16%[46.1 µM] | -2% | 29

Screening data as filed in PubChem BioAssay.
